# Rows were chosen to be rich in hits. Some 2.9% of all compounds tested hit in one or more screens of this group.
# POLB inh: inhibitors of human DNA polymerase beta; AID 485314; P06746; Pol beta primer extension/strand displacement, fluorescence kinetic; Potency, µM (highest dose often 114 µM), actives largely listed as inhibitors; 340,000 compounds, 1.3% hits
#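 Pol beta (10 nM) was preincubated with compound for 15 min at room temperature. The reaction was then started with 50 nM substrate and read immediately and after a further 10 min at room temperature.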
# Pol kappa inh: DNA polymerase kappa (human) inhibition. Q9UBT6. purified Pol kappa, fluorescent DNA synthesis assay, 10 min. Potency, µM (titrated, usually from 107 µM), hits mostly inhibitors. 400,000 compounds, 0.53% hits. AID 588579
# Target sequence (Q9UBT6 whole entry, looked up): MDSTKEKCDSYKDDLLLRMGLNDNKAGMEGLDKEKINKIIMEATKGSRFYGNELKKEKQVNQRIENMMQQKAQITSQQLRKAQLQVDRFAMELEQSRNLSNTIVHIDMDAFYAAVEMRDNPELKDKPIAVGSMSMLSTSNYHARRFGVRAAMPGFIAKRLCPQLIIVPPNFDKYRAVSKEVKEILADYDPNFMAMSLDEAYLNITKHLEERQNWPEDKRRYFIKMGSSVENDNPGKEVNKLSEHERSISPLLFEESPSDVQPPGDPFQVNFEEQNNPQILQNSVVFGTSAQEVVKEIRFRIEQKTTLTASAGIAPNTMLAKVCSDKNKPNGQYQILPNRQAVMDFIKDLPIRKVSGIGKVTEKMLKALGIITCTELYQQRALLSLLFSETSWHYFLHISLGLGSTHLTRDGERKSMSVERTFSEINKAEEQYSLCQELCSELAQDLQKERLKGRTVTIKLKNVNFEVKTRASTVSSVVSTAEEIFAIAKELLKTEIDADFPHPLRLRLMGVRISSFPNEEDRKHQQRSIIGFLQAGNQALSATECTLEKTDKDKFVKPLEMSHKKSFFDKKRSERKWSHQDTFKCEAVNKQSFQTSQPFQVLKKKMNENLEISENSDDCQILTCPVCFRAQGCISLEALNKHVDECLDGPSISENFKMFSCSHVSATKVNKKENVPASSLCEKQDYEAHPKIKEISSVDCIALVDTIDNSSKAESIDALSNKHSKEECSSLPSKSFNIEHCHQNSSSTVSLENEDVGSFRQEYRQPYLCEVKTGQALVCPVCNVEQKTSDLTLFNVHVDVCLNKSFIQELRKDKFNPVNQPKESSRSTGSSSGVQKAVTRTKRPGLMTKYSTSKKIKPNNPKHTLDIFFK
#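 First, compounds were pin-transferred onto 10 nM Pol kappa. After 15 min at room temperature, substrate was added to 50 nM final. Fluorescence was then measured kinetically at 0 and 10 min.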
# PI5P4K alpha inh: inhibitors of human PI5P4K alpha. P48426. PI5P4Kalpha enzyme, ADP-Glo luminescence, 60 min; hits give low values. max response, %. 330,000 compounds, 1.2% hits. AID 652105; active = max response of -50% or lower; inconclusive = between -30% and -50%; inactive = -30% or higher; also: value at the top dose of about 77 µM
#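 Luminescence from ADP-Glo served as readout of PI5P4Kalpha activity in a qHTS format. Reaction: enzyme, substrate, compound, ATP at 5 microM final, 60 min at RT.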
# POLH inh: DNA polymerase eta (human) inhibition; Q9Y253; recombinant Pol eta, fluorescent DNA replication assay; Potency, µM (series often up to 114 µM), usual class: inhibitors; 390,000 compounds, 1.2% hits; AID 588591
#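 Fluorescent replication assay: 50 nM final substrate added after a 15 min room-temperature compound preincubation with 10 nM enzyme. Signal taken at 0 min and again at 10 min.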
# 12-LOX inh: inhibitors of human 12S-lipoxygenase ALOX12; P18054; 580,000 compounds, 1.1% hits; Potency, µM (series often up to 108 µM), hits mostly inhibitors; AID 1671190; purified 12hLO, xylenol orange hydroperoxide absorbance
#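 Purified human 12hLO (150 nM final) in 25 mM Hepes, 0.01% Triton X-100, pH 7.0 was preincubated 15 min at room temperature with compound. Then 40 uM arachidonic acid was added, 30 min. Hydroperoxide was read by Fe-XO absorbance ratio 573/405 nm.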
# Pol iota inh: inhibitors of human DNA polymerase iota; Q9UNA4; Pol iota fluorescent replication assay, 10 min; Potency, µM (highest dose often 115 µM), usual class: inhibitors; 390,000 compounds, 1% hits
#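 Fluorescent replication assay read twice, at 0 min and 10 min after adding 50 nM (final) substrate. Enzyme (10 nM) and compounds were first incubated 15 min at room temperature; enzyme-free buffer wells were negative controls.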
# Hits are given with their value; – = inactive; ? = inconclusive; · = no result given. Unless noted, calls follow the shape of the dose curve; as a rule, active = well fitted inhibition curve with a large enough effect; inconclusive = small, poorly fitted or top-dose-only effect, or another doubt; inactive = no such curve, though single readings can be large or run the other way.
SMILES,POLB inh,Pol kappa inh,PI5P4K alpha inh,POLH inh,12-LOX inh,Pol iota inh
O=C(Nc1ccc(-c2n[nH]c(=S)o2)cc1)c1ccccc1,–,–,-62.8,–,–,–
O=C(Cc1csc(-c2ccccc2Cl)n1)Nc1nc(C2CC2)cs1,·,·,·,·,–,·
O=C(/C=C/c1ccco1)Nc1nc(-c2ccccn2)cs1,25µM,32µM,-93,?,–,?
O=C(O)c1ccc(COc2ccc3ccccc3c2/C=C2/NC(=O)N(c3ccccc3)C2=O)cc1,–,–,·,–,–,–
O=C(Nc1cccc(CO)c1)c1cn(Cc2ccccc2)nc1-c1ccc(Cl)cc1,·,·,·,·,–,·
O=[N+]([O-])c1ccc(N/N=C/c2ccccc2O)cc1,–,–,–,–,–,?
CC(C)c1noc(C2Cc3ccccc3N2C(=O)Nc2ccc3c(c2)OCCO3)n1 (configuration not stated),·,·,·,·,–,·
Cc1nnc(N2C(=O)C(O)=C(C(=O)c3ccco3)C2c2ccc(C(C)C)cc2)s1 (configuration not stated),–,–,–,?,45µM,–
CC1=NN(c2ccccc2)C(=O)/C1=C/c1ccc(Cl)cc1,–,–,–,–,6.31µM,?
CCOC1=C/C(=C/c2c(N)n3nc(CC(=O)N4CCCC4)sc3nc2=O)C=CC1=O,–,–,-55,?,–,?
CC(NC(=O)C1CCOCC1)c1ccc(Cl)s1 (configuration not stated),·,·,·,·,–,·
CCOc1ccc(C2CC(=O)n3nc(-c4ccc(C)cc4)nc3S2)cc1 (configuration not stated),–,–,·,–,–,–
COc1ccc(-c2cc(C(=O)NNC(=S)NC(=O)c3c(-c4ccccc4)noc3C)[nH]n2)cc1,–,–,–,–,11µM,–
Cc1cc(C)c2c(=O)n(CC(=O)Nc3ccc(Br)c(C)c3)sc2n1,–,–,-61.7,–,–,?
COc1ccc2c(C)c(CCC(=O)Nc3cc(C)ccc3F)c(=O)oc2c1,·,·,·,·,–,·
Cc1ccc2c(nc3s/c(=C/c4cccs4)c(=O)n32)c1C,32µM,?,?,20µM,?,?
O=C(c1ccsc1)N(Cc1ccco1)C1CC1,·,·,·,·,35.5µM,·
CCOc1ccccc1NC(=O)Cn1c(=O)n(CCCC(=O)NCCOC)c(=O)c2cc(OC)c(OC)cc21,–,?,·,–,–,89µM
COc1cc(C(C)=O)ccc1OCC(O)Cn1nc(C)c(Br)c1C (configuration not stated),–,–,–,–,4.5µM,–
Cc1cc2c(c(SCC(=O)Nc3ccccc3)n1)C(=O)OC2,·,·,·,·,–,·
Cc1ccc(NS(=O)(=O)c2cc([N+](=O)[O-])ccc2N/N=C/c2ccc(N(c3ccccc3)c3ccccc3)cc2)c(C)c1,·,·,·,·,–,·
NS(=O)(=O)c1ccc(CCNC(=O)COC(=O)Cc2ccc([N+](=O)[O-])cc2)cc1,·,–,–,–,–,–
Cc1cc(O)c(C(=O)/C=C/c2ccc(Cl)cc2)c(=O)o1,–,–,-69,–,–,–
Cc1ccc(C(=O)C=Cc2cccc(C)c2)cc1,·,–,–,–,–,?
N=C(N)c1ccc(OCc2cccnc2)cc1,·,·,·,·,–,·
SMILES,POLB inh,Pol kappa inh,PI5P4K alpha inh,POLH inh,12-LOX inh,Pol iota inh
O=C(Nc1nc2c(s1)CN(Cc1ccccc1)CC2)C1CCC1,–,–,–,–,–,–
CN1CCN(C2=CC3=CC(=C(C#N)C#N)CCC3CC2)CC1 (configuration not stated),–,–,–,–,·,89.1µM
COc1ccc2c(c1)n([O-])c1c([n+]2=O)CCC1,–,–,?,22.4µM,·,?
Cc1cc(NC(=O)CN2CCC(C)CC2)nc2c1c(=O)oc1ccccc12,–,89µM,·,–,–,?
CC1(C)CC(=O)C2=C(C1)NC(=S)C(C#N)C21CCCCC1 (configuration not stated),–,–,-62,–,7.9µM,–
Cc1cc(-c2nnc(SCC(=O)c3ccc(Cl)cc3)o2)no1,–,–,–,–,–,–
O=C(Cc1nnc(NC(=O)c2ccccc2)s1)N/N=C/c1ccc(O)cc1,25µM,–,–,–,–,?
COc1cc2sc3ccc(-c4ccc5[nH]ccc5c4)cc3c(=O)c2cc1OC,·,–,–,–,–,79.4µM
COc1c(C2CC(=O)Nc3c2ncn3-c2cccc(Cl)c2)cc2c(c1OC)OCO2 (configuration not stated),·,·,·,·,–,·
O=C1OC(/C=C/c2ccc(Cl)cc2Cl)=NC/1=C\c1cccs1,–,–,–,–,35µM,?
